# Results filed as inconclusive are left out. Unmarked numbers belong to inactive results. Active and inactive are the calls of the source. Unless noted, calls come from the whole dose curve; as a rule, active = well fitted curve in the direction sought with a large enough effect; inconclusive = small, poorly fitted or top-dose-only effect, or another doubt; inactive = no such curve, though single readings can be large or run the other way.
# Key:
# [1] = target: Thyroid hormone receptor beta (Homo sapiens) (UniProt P10828); assay: qHTS assay for small molecule antagonists of thyroid hormone receptor beta signaling (AID 588547; active = well fitted inhibition curve with a large enough effect in the signal ratio, with a control signal flat, not every such curve was filed as active; the % refers to the signal ratio;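 note: cells stimulated with 0.4 nM T3 agonist during compound exposure; % is set by controls: 0 for no effect and ±100 for the full control effect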); conditions: TR-UAS-bla HEK293, beta-lactamase ratio, antagonist mode, 18 h
# Chain of Thyroid hormone receptor beta (Homo sapiens) (P10828 whole entry, looked up): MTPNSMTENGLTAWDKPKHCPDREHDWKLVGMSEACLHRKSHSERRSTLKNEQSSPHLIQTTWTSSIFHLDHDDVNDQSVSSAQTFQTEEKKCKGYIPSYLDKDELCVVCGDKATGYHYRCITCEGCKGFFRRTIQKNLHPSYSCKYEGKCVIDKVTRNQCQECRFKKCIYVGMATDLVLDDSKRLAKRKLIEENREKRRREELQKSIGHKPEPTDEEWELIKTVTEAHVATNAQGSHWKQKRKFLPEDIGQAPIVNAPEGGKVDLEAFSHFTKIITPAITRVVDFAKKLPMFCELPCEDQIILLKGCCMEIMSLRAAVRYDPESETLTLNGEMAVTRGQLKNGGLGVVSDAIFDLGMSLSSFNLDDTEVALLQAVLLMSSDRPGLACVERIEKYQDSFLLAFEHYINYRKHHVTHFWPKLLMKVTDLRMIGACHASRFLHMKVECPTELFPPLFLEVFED
# Summary of the method: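 TR-UAS-bla GripTite HEK293 cells in 2% charcoal/dextran FBS medium were preincubated 4 h at 37 C, given compound (0.59 nM to 92 uM) plus 0.4 nM T3 (final) for 18 h, then CCF4 for 2 h at RT; Hill fit gave IC50.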
# [2] = qHTS assay for small molecule activators of the nuclear factor-kappa B (NF-kB) signaling pathway (AID 651749; active = well fitted activation curve with a large enough effect in the signal ratio; the % refers to the signal ratio; note: potency is the fitted concentration of half-maximal effect; for activation: % of control where 0% means no effect); conditions: NF-kB-bla ME-180 cells, beta-lactamase FRET ratio, 16 h; activation: stronger effect = higher value
# Summary of the method: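 Human ME-180 cervical cells with an NF-kB-bla construct; compounds added via 23 nL pin transfer, DMSO as vehicle; incubation 16 hr. Reporter activity measured by FRET disruption.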
# [3] = target: Peroxisome proliferator-activated receptor delta (Homo sapiens) (UniProt Q03181); assay: qHTS assay for small molecule antagonists of peroxisome proliferator-activated receptor delta signaling (AID 588535; active = well fitted inhibition curve with a large enough effect in the signal ratio, with a control signal flat, not every such curve was filed as active; the % refers to the signal ratio); conditions: HEK293T PPARd-UAS-bla, beta-lactamase FRET ratio, 18 h; series mostly up to 76.7 µM
# Chain of Peroxisome proliferator-activated receptor delta (Homo sapiens) (Q03181 whole entry, looked up): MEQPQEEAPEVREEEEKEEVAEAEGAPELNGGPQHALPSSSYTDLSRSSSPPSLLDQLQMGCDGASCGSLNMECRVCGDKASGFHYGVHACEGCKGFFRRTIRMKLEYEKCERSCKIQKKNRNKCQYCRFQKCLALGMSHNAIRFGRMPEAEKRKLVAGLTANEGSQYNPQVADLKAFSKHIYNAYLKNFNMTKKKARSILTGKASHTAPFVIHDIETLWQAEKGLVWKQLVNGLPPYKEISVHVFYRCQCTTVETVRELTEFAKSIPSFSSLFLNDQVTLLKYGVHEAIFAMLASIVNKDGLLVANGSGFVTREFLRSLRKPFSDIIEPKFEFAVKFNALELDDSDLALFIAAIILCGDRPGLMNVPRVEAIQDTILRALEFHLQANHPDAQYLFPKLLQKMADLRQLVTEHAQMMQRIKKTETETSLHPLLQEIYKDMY
# Summary of the method: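 Inhibition of PPAR-delta response element-driven beta-lactamase expression is measured in HEK293T cells exposed to a compound titration series for 18 hrs at 37 C. Half-maximal inhibition comes from Hill equation fitting.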
# [4] = target: Peroxisome proliferator-activated receptor gamma (Homo sapiens) (UniProt P37231); assay: qHTS assay for small molecule agonists of peroxisome proliferator-activated receptor gamma signaling (AID 588536; active = well fitted curve in the direction sought with a large enough effect in the signal ratio, with a control signal flat, not every such curve was filed as active; the % refers to the signal ratio;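 note: 0% = DMSO basal wells and 100% = rosiglitazone at 2 µM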); conditions: HEK293 PPARg-UAS-bla, beta-lactamase ratio, 16 h, percent of rosiglitazone response, DMSO as zero; series mostly up to 76.7 µM
# Chain of Peroxisome proliferator-activated receptor gamma (Homo sapiens) (P37231 whole entry, looked up): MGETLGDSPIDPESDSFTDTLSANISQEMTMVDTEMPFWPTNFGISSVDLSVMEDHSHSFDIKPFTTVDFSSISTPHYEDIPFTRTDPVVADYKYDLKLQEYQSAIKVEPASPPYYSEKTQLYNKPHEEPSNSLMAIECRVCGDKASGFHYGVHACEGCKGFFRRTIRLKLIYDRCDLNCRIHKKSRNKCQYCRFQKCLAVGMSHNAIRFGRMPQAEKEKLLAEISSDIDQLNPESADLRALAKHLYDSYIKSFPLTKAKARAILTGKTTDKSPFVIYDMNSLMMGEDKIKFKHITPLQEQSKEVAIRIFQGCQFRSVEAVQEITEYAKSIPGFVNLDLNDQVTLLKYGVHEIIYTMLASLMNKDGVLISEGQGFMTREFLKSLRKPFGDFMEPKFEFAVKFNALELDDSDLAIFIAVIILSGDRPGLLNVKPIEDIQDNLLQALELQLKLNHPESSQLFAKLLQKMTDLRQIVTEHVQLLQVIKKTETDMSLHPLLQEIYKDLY
# Summary of the method: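 Cells were plated and held 6–6.5 h at 37 C, then compounds were added as a titration series. After a further 16 h, CCF4 dye was loaded for 2 h at room temperature and emission at 460/530 nm recorded.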
# [5] = target: Peroxisome proliferator-activated receptor gamma (Homo sapiens) (UniProt P37231); assay: qHTS assay for small molecule antagonists of peroxisome proliferator-activated receptor gamma signaling (AID 588537; active = well fitted inhibition curve with a large enough effect in the signal ratio, with a control signal flat, not every such curve was filed as active; the % refers to the signal ratio;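 note: reporter cells co-stimulated with 50 nM rosiglitazone agonist during compound treatment; % of control where 0% means no effect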); conditions: HEK293 PPARg-UAS-bla, beta-lactamase ratio, antagonist mode; series mostly up to 76.8 µM
# Summary of the method: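 Compounds are tested as concentration series for inhibition of rosiglitazone-driven (50 nM) reporter expression in GeneBLAzer PPAR-gamma-UAS-bla HEK293 cells. After 16 h at 37 C, CCF4 substrate is added for 2 h at room temperature and blue/green fluorescence is measured.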
# [6] = qHTS for Inhibitors of the vitamin D receptor (VDR): Hit Validation using a Texas Red Assay (AID 602201); conditions: VDR coregulator binding, Texas Red fluorescence polarization, agonist-bound VDR ligand-binding domain; series mostly up to 57.1 µM; note: potency is the fitted concentration of half-maximal effect
# Summary of the method: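 Fluorescence polarization (Ex 595/Em 615 nm) of Texas Red (7 nM) with 1.5 uM VDR-LBD and LG19078 (final concentrations). Compounds were incubated for 2 hours at room temperature.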
smiles,measurement,setting,value
Oc1ccc(Nc2ccccc2)cc1,activity change % (negative = inhibition),[1],-3.3%
same,activation,[2],-2.8%
CCN(Cc1c(F)cccc1Cl)c1c([N+](=O)[O-])cc(C(F)(F)F)cc1[N+](=O)[O-],Potency,[3],inactive
same,outcome,[4],inactive
same,Potency,[5],inactive
same,activity change % (negative = inhibition),[1],-17.5%
same,activation,[2],-3.71%
COc1cccc(C(=O)C(C#N)=C(SC)SC)c1,Potency,[6],inactive
S=C([S-])NCCNC(=S)[S-].S=C([S-])NCCNC(=S)[S-].[Mn+2].[Zn+2],outcome,[4],inactive
C#CCOc1c(Cl)cc(/C=C2/C(=O)ON=C2C)cc1OCC,Potency,[6],15.8 µM (active)
CC1(C)C(=O)N(Br)C(=O)N1Cl,outcome,[4],inactive
same,Potency,[5],inactive
same,activity change % (negative = inhibition),[1],-12%
same,activation,[2],-2.38%
O=C(Nc1ccccc1)c1cc(Cl)ccc1O,activation,[2],4.05%
OCCOCCOCCOCCOCCO,Potency,[3],inactive
same,outcome,[4],inactive
same,Potency,[5],inactive
same,activity change % (negative = inhibition),[1],-16.4%
CCCCC(CC)COC(=O)CS (stereo unspecified),activity change % (negative = inhibition),[1],1.03%
same,activation,[2],1.76%
CN(C)c1ccc(C(c2ccccc2)c2ccc(N(C)C)cc2)cc1,activity change % (negative = inhibition),[1],13.2%
same,activation,[2],5.79%
c1cc2ccc3ccc4ccc5cccc6c(c1)c2c3c4c56,Potency,[2],39.8 µM (active)
Cc1ccc(Cl)cc1Cl,activity change % (negative = inhibition),[1],-1.13%
same,activation,[2],-1.58%
O=c1oc(=O)c2cc3c(=O)oc(=O)c3cc12,Potency,[3],inactive
same,activity change % (negative = inhibition),[1],-2.54%
same,activation,[2],-1.97%
CCNc1nc(N)nc(Cl)n1,Potency,[3],inactive
same,activity change % (negative = inhibition),[1],-8.97%
CS(=O)(=O)c1ccc(Cl)cc1,Potency,[3],inactive
same,activity change % (negative = inhibition),[1],-10.2%
S=C(S)NCCNC(=S)S,outcome,[4],inactive
same,Potency,[5],inactive
same,activity change % (negative = inhibition),[1],-7.47%

# Source: PubChem BioAssay (NCATS)
